# In all, about 360,000 compounds went through this assay and about 270 (0.075%) were called active. Many of the other results were omitted from the sample, so actives are more common in it than they were. Values without a mark were called inactive. The call rests on the fitted dose curve; in most records, active means well fitted activation curve with a large enough effect; inconclusive means small, poorly fitted or top-dose-only effect; inactive means no such curve, though single readings can be large or run the other way.
# Molecular target: Rap guanine nucleotide exchange factor 3 (Homo sapiens) (UniProt O95398)
# Experiment: qHTS for Agonist of cAMP-regulated guanine nucleotide exchange factor 3 (EPAC1): primary screen; further: nearly all actives have a fitted effect of over 60% in size
# Conditions: biochemical assay; series mostly up to 154 µM; activation: at the top concentration
# Description: In multi-cellular eukaryotic organisms, the effects of cAMP are transduced by two ubiquitously-expressed intracellular cAMP receptors, the classic protein kinase A/cAMP-dependent protein kinase (PKA/cAPK) and the more recently discovered exchange protein directly activated by cAMP/cAMP-regulated guanine nucleotide exchange factor (EPAC/cAMP-GEF). Both PKA and EPAC are ubiquitously expressed in all tissues, and an increase in intracellular cAMP levels will lead to the activation of both PKA and EPAC. Therefore, careful dissections of the individual role and relative contribution of EPAC and PKA within the overall cAMP signaling in various model systems are critical for further elucidating the mechanism of cAMP signaling. To date no EPAC-specific antagonists and agonist, as well as isoform-specific agonists have been reported, and developing EPAC-specific pharmacological probes to determine the physiological functions that EPAC play in the overall cAMP-mediated signaling remains a major challenge within the research field. Furthermore, identified regulators of EPAC may lead to new mechanism-based therapeutic strategies specifically targeting the EPAC / cAMP-signaling components as EPAC has been implicated to play important roles in major human pathological conditions such as diabetes, heart disease, and cancer.
# This qHTS will be used to screen the Molecular Libraries Small Molecule Repository (MLSMR) as a concentration-titration series using the NCGC unique quantitative screening (qHTS) platform to find activators for EPAC1. In addition, this assay will also be used as a counterscreen for the EPAC2 qHTS. This fluorescent based assay is developed and validated for EPAC1 that measures exchange using EPAC effector Rap1 complex with BODIPY-GDP, a GDP analog with a tethered fluorophores. Activators are identified by monitoring the change in fluorescence signal as the exchanged free BODIPY-GDP has a reduced fluorescence compared to Rap1-bound BODIPY-GDP. Increase in signal (activation) is the desired outcome for the EPAC1 agonist while no activity in this assay is desired for the EPAC2 agonist counterscreen.
# [1] de Rooij, J., Zwartkruis, F. J., Verheijen, M. H., Cool, R. H., Nijman, S. M., Wittinghofer, A., and Bos, J.L. (1998) Nature 396, 474-477
# NIH Chemical Genomics Center [NCGC]
# NIH Molecular Libraries Probe Centers Network [MLPCN]
# Assay Submitter (PI): Xiaodong Cheng, The University of Texas Medical Branch
# Briefly, three uL of reagents (100 nM EPAC1, 250 nM RAP1B-BODIPY-GDP, 50 uM GDP) were dispensed into a 1536-well Greiner black solid-bottom medium binding assay plate. Controls and test compounds (23 nL) were transferred to the plate via a Kalypsys pin tool equipped with a 1536-pin array. The plates were centrifuged at 1,000 rpm for 15 seconds followed by 5 minute incubation at room temperature. The assay plates were read at 5 minute intervals for 30 minutes in the ViewLux plate reader using 480nm excitation and 540nm emission filters. The results were normalized to the agonist positive control of 6.5 mM cAMP.
# Potency means the concentration at half of the fitted maximal effect.
# Sequence of Rap guanine nucleotide exchange factor 3 (Homo sapiens) (O95398 whole entry, looked up): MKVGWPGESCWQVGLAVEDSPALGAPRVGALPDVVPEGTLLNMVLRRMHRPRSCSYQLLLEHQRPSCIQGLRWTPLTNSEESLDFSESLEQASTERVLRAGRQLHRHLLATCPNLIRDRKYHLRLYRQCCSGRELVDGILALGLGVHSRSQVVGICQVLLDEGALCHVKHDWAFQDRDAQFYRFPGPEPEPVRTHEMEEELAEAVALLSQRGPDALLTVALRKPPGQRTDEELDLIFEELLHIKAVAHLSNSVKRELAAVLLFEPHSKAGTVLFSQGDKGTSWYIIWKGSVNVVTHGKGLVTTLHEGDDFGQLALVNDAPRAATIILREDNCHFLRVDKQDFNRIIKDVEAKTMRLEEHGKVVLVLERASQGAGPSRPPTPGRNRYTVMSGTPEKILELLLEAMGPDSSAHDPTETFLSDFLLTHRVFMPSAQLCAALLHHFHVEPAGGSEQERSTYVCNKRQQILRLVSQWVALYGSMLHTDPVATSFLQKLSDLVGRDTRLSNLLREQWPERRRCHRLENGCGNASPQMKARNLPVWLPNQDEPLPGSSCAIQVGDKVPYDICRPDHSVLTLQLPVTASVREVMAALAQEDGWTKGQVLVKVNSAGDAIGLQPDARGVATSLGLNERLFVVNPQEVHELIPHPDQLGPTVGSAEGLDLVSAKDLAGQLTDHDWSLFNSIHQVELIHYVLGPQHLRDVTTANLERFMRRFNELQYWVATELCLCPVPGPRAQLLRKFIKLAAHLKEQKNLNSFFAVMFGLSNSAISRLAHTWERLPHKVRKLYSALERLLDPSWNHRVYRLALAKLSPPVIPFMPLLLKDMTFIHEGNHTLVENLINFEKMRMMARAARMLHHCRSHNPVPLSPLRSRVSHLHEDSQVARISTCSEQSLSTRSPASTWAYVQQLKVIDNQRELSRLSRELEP
SMILES,activation [%],Potency
OCCN1CCOCCOCCN(CCO)CCN(CCO)CC1,1.4,–
CC1(C)CC(=O)c2c(n(S(=O)(=O)c3ccccc3)c3ccc(NS(=O)(=O)c4ccccc4)cc23)C1,2.81,–
CC(C)(C)n1nnnc1C(c1ccccc1F)N1CCN(C(=O)c2ccco2)CC1 (centres undefined),1.91,–
Cc1nc(NC(=O)C23CCC(C)(C(=O)O2)C3(C)C)sc1C (centres undefined),4.04,–
O=C(O)C1=NN(c2c(F)c(F)cc(F)c2F)C(=O)CC1,10.4,–
NC(=O)C1CCN(C(=O)COc2ccc3c4c(c(=O)oc3c2)CCC4)CC1,2.5,–
COCC(C)n1c(C)cc(C(=O)CSc2cc(C)c3ccccc3n2)c1C (centres undefined),15.4,–
CCOC(=O)C(NS(=O)(=O)c1ccc(C)cc1)(C(F)(F)F)P(=O)(OCC(C)C)OCC(C)C (centres undefined),-18.9,–
CCN(CC(=O)Nc1c(F)cccc1F)C(=O)Cc1cccs1,9.59,–
N#CCCCn1c(O)c(N=NC(=O)C(O)c2ccccc2)c2ccccc21 (centres undefined),6.57,–
COC(=O)C(Cc1c[nH]c2ccccc12)NC(=O)CCNC(=O)c1ccco1 (centres undefined),-7.71,–
CCOC(=O)/C(C#N)=C/c1ccc(N2CCN(Cc3ccccc3)CC2)cc1,–,89.1 µM (active)
Cc1ccccc1N1C(=O)C2ON(c3ccccc3)C(c3ccncc3)C2C1=O (centres undefined),14.8,–
O=C(c1cnn2ccccc12)N1CCc2ccccc21,-2.29,–
Cc1ccc(-c2nc(C)sc2CC(=O)OCC(=O)Nc2c(F)cccc2F)cc1,10.9,–
CCOC(=O)c1ccccc1NC(=O)COC(=O)CCC(=O)N1CCOCC1,3.89,–
Cn1c(=O)[nH]c(=O)c2c1[nH]c(=S)n2Cc1ccccc1,-0.212,–
O=C(O)C1=C[C@H](c2cccs2)C[C@H](OCCCCO)O1,9.46,–
COc1cccc(-c2ccc3c(c2)S(=O)(=O)c2cccc(C(=O)O)c2C3=O)c1OC,9.43,–
CCC1(c2ccccc2)NC(=O)N(CC(=O)Nc2ccccc2C(=O)NC2CCCC2)C1=O (centres undefined),0.865,–
CCN(CC)c1ccc2oc(=O)c(C)nc2c1,–,100 µM (active)
Cn1c(=O)[nH]c(=O)c2c1nc(N(CCO)Cc1ccccc1)n2Cc1ccccc1Cl,-2.01,–

SMILES,activation [%],Potency
N#C/C(=C\N1CCOCC1)S(=O)(=O)c1ccc(Cl)cc1,4.86,–
COc1ccc(NC(=O)C2CCC(CNS(=O)(=O)c3csc(C(N)=O)c3)CC2)cc1OC (centres undefined),-7.96,–
COc1ccccc1NC(=O)CSc1nnc(CNC(=O)c2ccccc2F)o1,-8.7,–
O=C(CCN1C(=O)c2ccncc2C1=O)Nc1cc(F)ccc1F,-22,–
Cc1ccc(Cl)cc1NC(=O)COC(=O)C1CCCCC1,-2.39,–
Cc1cc(OCC(=O)N(C)c2c(N)n(Cc3ccccc3)c(=O)[nH]c2=O)c(C(C)C)cc1Cl,-0.55,–
CCN(CC)S(=O)(=O)c1cc([N+](=O)[O-])ccc1NNC(=O)Nc1ccccc1,17,–
COc1cc(NS(=O)(=O)c2ccc(N/C=C(\C=O)c3nc4cc(Cl)ccc4o3)cc2)nc(OC)n1,-5.9,–
Cc1ccc(C(=O)OCC(=O)NCc2cc(C)c(O)c(C)c2)cc1S(=O)(=O)N1CCCCC1,9.64,–
O=c1ccc2c(-c3ccccc3S(=O)(=O)O)c3ccc(O)c(O)c3oc-2c1O,-10.7,–
Cc1ccc([C@H]2C[C@H](O)[C@@H](n3cc(COC(=O)c4ccccc4)nn3)CN2C(=O)C2CCCCC2)cc1,-25.7,–
Cc1ccc(CNC(=O)c2cccc3c2C(=O)c2ccc(N4CCC(C)CC4)cc2S3(=O)=O)cc1,–,89.1 µM (active)
Cc1nn(C)cc1N1C(=O)c2cccc3c(N)ccc(c23)C1=O,–,89.1 µM (active)
CC(Cc1cccs1)NC(=O)c1cccc(Cl)c1 (centres undefined),5.93,–
COCC1CCCCN1C(=O)c1cc(COc2ccc(C)c(C)c2)on1 (centres undefined),-12.2,–
Cc1nn2c(NCCN(C)C)c3c(nc2c1-c1ccccc1)CCC3,1.01,–
COC(=O)/C=C(\Oc1ccccc1)C1(O)CCCCC1,-5.2,–
CNC(=O)C1CC(=O)N(c2ccc(OCC(=O)Nc3ccccc3C)cc2)C1 (centres undefined),8.26,–
Cc1noc(C)c1CSCC(=O)Nc1ccc(Br)cc1Cl,0.706,–
O=c1cccc(-c2ccc(Br)cc2)o1,1.51,–
Cc1sc2ncn(CC(=O)NCCCC(=O)N(C)Cc3ccccc3)c(=O)c2c1C,-8.88,–
COc1cccc(C(=O)N2CCC(n3nccc3NC(=O)C3CCOC3)CC2)c1 (centres undefined),7.16,–

SMILES,activation [%],Potency
CCOC(=O)[C@]12CCCC=C1N(Cc1ccc(Cl)cc1Cl)C(=O)[C@H](CC(=O)N1CCCCC1)C2,-4.78,–
CCOc1ccc(NS(=O)(=O)c2ccc(Cl)c(C(=O)N(C)Cc3cccnc3)c2)cc1,-9.4,–
N#CCCn1ncc2ccccc21,14.3,–
CCCCNC(=O)N1CCCC(N(C)CCc2ccc(OC)c(OC)c2)C1 (centres undefined),-9.76,–
CC(C)Cc1nnc(NC(=O)CN2C(=O)NC3(CCCCC3)C2=O)s1,2.71,–
CC(=O)Nc1ccc(NC(=O)CN2C(=O)COc3ccc(S(=O)(=O)N4CCCCC4)cc32)cc1,15.4,–
CCOc1ccccc1C(=O)NC1CC2CCCC(C1)N2Cc1ccccc1 (centres undefined),-8.13,–
Cc1ccc(NS(=O)(=O)c2cn(C)c(=O)n(C)c2=O)c(C)c1,-4.61,–
O=C(CSc1nnc(-c2ccncc2)o1)NCc1ccc(Cl)cc1,13.5,–
O=C(COc1ccccc1)N1CCN=C1SCc1cccc(F)c1,-1.1,–
C=CCNC(=O)COC(=O)CNC(=O)c1cc(Cl)cc([N+](=O)[O-])c1,7.93,–
O=C(NCc1ccco1)c1ccc(CS(=O)(=O)Cc2ccc(F)cc2)o1,3.97,–
CC(=O)N[C@H]1[C@H]([C@H](O)[C@H](O)CO)OC(C(=O)O)=C[C@@H]1O,-3.76,–
O=S(=O)(c1cccc(-c2nnc(SC(F)F)n2-c2ccccc2)c1)N1CCCCC1,-1.95,–
Nc1ccc2nc3c(=O)[nH]c(=S)[nH]c3nc2c1,–,89.1 µM (active)
Cc1cc(NC(=O)/C=C/C(=O)N(c2ccccc2C)C(C(=O)NC2CCCC2)c2ccc(F)cc2)no1 (centres undefined),15.6,–
Cc1ccc(OCC(=O)Nc2ccccc2Sc2ccc(Cl)cc2)c([N+](=O)[O-])n1,21.3,–
CCOc1ccc(-c2n[nH]c(=S)n2/N=C/c2cc3c(cc2[N+](=O)[O-])OCO3)cc1,13.8,–
CC1CCN(c2ccc3c(c2)S(=O)(=O)c2cc(C(=O)O)ccc2C3=O)CC1,-0.73,–
Cc1cc(Cl)ccc1NNC(=O)c1snnc1C,-2.36,–

# Reference: PubChem BioAssay AID720707 (National Center for Advancing Translational Sciences (NCATS), 2013)
